PubChem BioAssay (NCI)
Compounds without any hit were thinned out: in the full panel of roughly 79,000, 15% have a hit. Unmarked numbers belong to inactive results. The source made the active and inactive calls. Rule as the data show it: active = growth inhibition above about 70%; inactive = the rest.

Experiment: NCI Yeast Anticancer Drug Screen. Data for the rad50 strain (AID 155);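 also: 0% = growth of vehicle-only cultures of the same strain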
Conditions: S. cerevisiae rad50 strain growth inhibition; at 5.0 µM (retest, dose inferred, filed as 0.5); active compounds read high
How it was run: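 A DNA repair-deficient yeast mutant serves as the test organism; compound-induced growth inhibition is calculated against vehicle-treated cells.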

| SMILES | growth inhibition |
| --- | --- |
| CC(=O)C(C(=N)C#N)C(=O)Nc1ccccc1 (configuration not stated) | 1% |
| COc1ccc2nc3cc(Cl)ccc3c(NCCC[N+](C)(C)CCCCCCCCCC[N+](C)(C)CCCNc3c4ccc(Cl)cc4nc4ccc(OC)cc34)c2c1 | 44% |
| Oc1cc(Cl)cc2c1-c1ccc(Cl)cc1C2O (configuration not stated) | 9% |
| CC1(C)OC(=O)C(=NNc2ccccc2[N+](=O)[O-])C(=O)O1 | 5% |
| Clc1ccc(OCC2CO2)c(Cl)c1 (configuration not stated) | 43% |
| O=c1ccc([N+](=O)[O-])c[nH]1.[Ag] | 98% (active) |
| O=C1CSC(c2c[nH]c3ccccc23)N1c1cccc(Cl)c1 (configuration not stated) | 10% |
| Fc1cccc(NC(=S)SCc2ccco2)c1 | 9% |
| S=c1[nH]nc(SCc2ccc(Cl)c(Cl)c2)c2[nH]cnc12 | -4% |
| Cc1c(Cl)cccc1NC(=O)/C(Cl)=C(\Cl)C(=O)O | -1% |
| Nc1ccc2ccc3cccc4ccc1c2c34 | 1% |
| O=C(C(/C=N/C(=S)NCc1ccccc1)=C(/O)c1ccccc1)c1ccccc1 | 6% |
| C/C(=N\NC(=S)Nc1ccc(Cl)cc1)c1nc2ncccc2[nH]1 | 3% |
| O=C(/C=C\c1ccc(Cl)c(Cl)c1)c1cccs1 | 13% |
| CC12CC(O)C3C(CCC4CCCCC43C)C1CC/C2=N/O (configuration not stated) | 47% |
| CCCn1cc2c(SC)nc(SC)nc2n1 | -1% |
| Cc1ccc(C2(O)c3ccccc3-c3ccccc32)cc1 | 4% |
| C=CCc1ccc2c(C)cc[n+](C)c2c1O | 12% |
| COC(=O)c1nc(NC#N)[nH]c(=O)c1CCCCCc1cnc(NC#N)nc1 | -3% |
| Cc1c2cnccc2c(C)c2c1c1ccccc1n2CCOC(=O)c1ccccc1 | 9% |
| C/C(=N/O)c1ccc2c(c1)C(C)c1ccccc1-2 (configuration not stated) | -147% |
| Oc1ccc2ccccc2c1I | 41% |

Same assay, conditions: S. cerevisiae rad50 strain growth inhibition; at 50.0 µM (retest, dose inferred, filed as 5.0); active compounds read high

| SMILES | growth inhibition |
| --- | --- |
| C=CC(=O)N1C/C(=C\c2ccc(F)cc2)C(=O)/C(=C/c2ccc(F)cc2)C1 | 75% (active) |
| CCOc1ccc2c(c1)n([O-])c1ccccc1[n+]2=O | 98% (active) |
| O=C(/C(Cl)=N/O)c1ccccc1 | 99% (active) |
| O=C(NC1CCN(Cc2ccccc2)CC1)c1ccc(I)cc1 | 59% |
| O=C1c2ccccc2CCC1C(O)(C(F)(F)F)C(F)(F)F (configuration not stated) | 13% |
| O=C(C(=O)n1ncc(Cl)c(Cl)c1=O)n1ncc(Cl)c(Cl)c1=O | 7% |
| OC1OCC(OCc2ccccc2)C(OCc2ccccc2)C1OCc1ccccc1 (configuration not stated) | 61% |
| CN1CCC(OC(=O)c2ccc3ncccc3c2)CC1 | 6% |
| CCC(c1ccc(O)cc1)C(CC)c1ccc(OCC(N)=O)cc1 (configuration not stated) | -5% |
| CCCCCCCC(=O)O[C@H]1[C@H]2[C@@H](CC1(C)C)C(=O)[C@]13O[C@H]1C(=O)[C@]1(CO1)[C@]23C | 98% (active) |
| CN1CCCN(C)C1c1cc([N+](=O)[O-])ccc1O | 95% (active) |
| CCOC(=O)C[n+]1c(C)sc2ccccc21 | 23% |
| O=C(O)C(CCc1cccc2ccccc12)c1ccccc1 (configuration not stated) | 97% (active) |
| O=C1C(Cl)=C(Cl)C(=O)C2CC=CCC12 (configuration not stated) | 97% (active) |
| Nc1n[nH]c(=O)c2cccnc12 | -13% |
| OC(CBr)c1cc(-c2ccccc2)nc2ccccc12 (configuration not stated) | 98% (active) |
| O=C(O)CCCc1ccc2c(c1)CC1(C2)Cc2ccc(CCCC(=O)O)cc2C1 | 44% |
| CC1=Nc2ccccc2/C1=C\c1c(C)[nH]c2ccccc12 | 96% (active) |
| CC(=O)C(C(=N)C#N)C(=O)Nc1ccccc1 (configuration not stated) | 10% |
| COc1ccc2nc3cc(Cl)ccc3c(NCCC[N+](C)(C)CCCCCCCCCC[N+](C)(C)CCCNc3c4ccc(Cl)cc4nc4ccc(OC)cc34)c2c1 | 98% (active) |

| SMILES | growth inhibition |
| --- | --- |
| Oc1cc(Cl)cc2c1-c1ccc(Cl)cc1C2O (configuration not stated) | 97% (active) |
| CC1(C)OC(=O)C(=NNc2ccccc2[N+](=O)[O-])C(=O)O1 | 4% |
| Clc1ccc(OCC2CO2)c(Cl)c1 (configuration not stated) | 93% (active) |
| O=c1ccc([N+](=O)[O-])c[nH]1.[Ag] | 98% (active) |
| O=C1CSC(c2c[nH]c3ccccc23)N1c1cccc(Cl)c1 (configuration not stated) | 93% (active) |
| Fc1cccc(NC(=S)SCc2ccco2)c1 | 84% (active) |
| S=c1[nH]nc(SCc2ccc(Cl)c(Cl)c2)c2[nH]cnc12 | -13% |
| Cc1c(Cl)cccc1NC(=O)/C(Cl)=C(\Cl)C(=O)O | 33% |
| Nc1ccc2ccc3cccc4ccc1c2c34 | 98% (active) |
| O=C(C(/C=N/C(=S)NCc1ccccc1)=C(/O)c1ccccc1)c1ccccc1 | 86% (active) |
| C/C(=N\NC(=S)Nc1ccc(Cl)cc1)c1nc2ncccc2[nH]1 | 98% (active) |
| O=C(/C=C\c1ccc(Cl)c(Cl)c1)c1cccs1 | -9% |
| CC12CC(O)C3C(CCC4CCCCC43C)C1CC/C2=N/O (configuration not stated) | -10% |
| CCCn1cc2c(SC)nc(SC)nc2n1 | 5% |
| Cc1ccc(C2(O)c3ccccc3-c3ccccc32)cc1 | 98% (active) |
| C=CCc1ccc2c(C)cc[n+](C)c2c1O | 99% (active) |
| COC(=O)c1nc(NC#N)[nH]c(=O)c1CCCCCc1cnc(NC#N)nc1 | 1% |
| Cc1c2cnccc2c(C)c2c1c1ccccc1n2CCOC(=O)c1ccccc1 | 94% (active) |
| C/C(=N/O)c1ccc2c(c1)C(C)c1ccccc1-2 (configuration not stated) | -142% |
| Oc1ccc2ccccc2c1I | 75% (active) |
